# PubChem BioAssay (NCI)
# Where “and” joins values, the source holds several entries; their conditions need not be identical. Identical values can stand only once. This is part of a sample that, as a whole, favours compounds with a hit. Of some 83,000 tested, about 20% had one in any assay.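 48-hour exposure, single concentration, 96-well plates; percent growth endpoint where 0 means no net growth. Active: below 10.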 Values without a mark were called inactive. Calls of active or inactive are those of the source.
# What was measured:
# Assay in all cases: NCI-60 one-dose screen, 48 h (100 = growth as untreated, 0 = no growth, -100 = all killed)
# [1] = test system: HCT-15 colon; conditions: 10 µM unless noted
# [2] = test system: HT29 colon; conditions: 10 µM unless noted
# [3] = test system: SNB-75 CNS; conditions: 10 µM unless noted
# [4] = test system: SNB-19 CNS; conditions: 10 µM unless noted
# [5] = test system: U251 CNS; conditions: 10 µM unless noted
# [6] = test system: PC-3 prostate; conditions: 10 µM unless noted
# [7] = test system: SK-MEL-5 melanoma; conditions: 10 µM unless noted
# [8] = test system: UACC-62 melanoma
# [9] = test system: LOX IMVI melanoma; conditions: 10 µM
# [10] = test system: SK-MEL-28 melanoma; conditions: 10 µM unless noted
# [11] = test system: SK-MEL-2 melanoma; conditions: 10 µM unless noted
# [12] = test system: EKVX NSCLC; conditions: 10 µM unless noted
# [13] = test system: SN12C renal; conditions: 10 µM unless noted
# [14] = test system: UO-31 renal; conditions: 10 µM unless noted
# [15] = test system: TK-10 renal
# [16] = test system: ACHN renal; conditions: 10 µM unless noted
# [17] = test system: CAKI-1 renal; conditions: 10 µM unless noted
# [18] = test system: A498 renal; conditions: 10 µM unless noted
# [19] = test system: CCRF-CEM leukemia; conditions: 10 µM unless noted
# [20] = test system: MOLT-4 leukemia; conditions: 10 µM unless noted
smiles,measurement,setting,value
O=C(NNc1ccccc1)OCc1ccccc1,growth,[1],73%
same,growth,[2],97.7%
same,growth,[3],114%
same,growth,[4],97.5%
same,growth,[5],80.4%
same,growth,[6],54.1%
same,growth,[7],101%
same,growth,[8]; 10 µM unless noted,28.1%
same,growth,[9],20.8%
same,growth,[10],105%
same,growth,[11],86.1%
same,growth,[12],91%
same,growth,[13],84.9%
same,growth,[14],56.8%
same,growth,[15]; 10 µM unless noted,90%
same,growth,[16],50.2%
same,growth,[17],28.3%
same,growth,[18],86.1%
same,growth,[19],22%
same,growth,[20],26.9%
Clc1ccc(-n2ncc3c(NCCCN4CCOCC4)ncnc32)cc1,growth,[1],96.6%
same,growth,[2],105%
same,growth,[3],89.6%
same,growth,[4],102%
same,growth,[5],93.1%
same,growth,[6],87.5%
same,growth,[7],83.5%
same,growth,[8]; 10 µM unless noted,110%
same,growth,[9],88.8%
same,growth,[10],94.6%
same,growth,[11],108%
same,growth,[12],92.9%
same,growth,[13],99.1%
same,growth,[14],79.6%
same,growth,[15]; 10 µM unless noted,107%
same,growth,[16],96.4%
same,growth,[17],107%
same,growth,[18],104%
same,growth,[19],94.4%
same,growth,[20],97.7%
CC(C)c1ccc(C(=O)OC2CCCC2)cc1,growth,[1],95.3%
same,growth,[2],113%
same,growth,[3],90.4%
same,growth,[4],102%
same,growth,[5],109%
same,growth,[6],89.9%
same,growth,[7],98.7%
same,growth,[8]; 10 µM unless noted,97.7%
same,growth,[9],95%
same,growth,[10],108%
same,growth,[11],105%
same,growth,[12],92.6%
same,growth,[13],97.5%
same,growth,[14],99.6%
same,growth,[17],98.8%
same,growth,[18],117%
same,growth,[19],89.8%
same,growth,[20],110%
Cc1nc(Sc2nc3ccc([N+](=O)[O-])cc3s2)sc1C,growth,[1],-21.2% (active)
same,growth,[2],10.2%
same,growth,[3],53.1%
same,growth,[4],35.4%
same,growth,[5],27.2%
same,growth,[6],23%
same,growth,[7],41.1%
same,growth,[8]; 10 µM unless noted,-15.4% (active)
same,growth,[9],-46.4% (active)
same,growth,[10],27.8%
same,growth,[11],15.4%
same,growth,[13],-29.4% (active)
same,growth,[14],23.5%
same,growth,[15]; 10 µM unless noted,19.3%
same,growth,[16],11.4%
same,growth,[17],28.5%
same,growth,[18],46.5%
same,growth,[19],-13.5% (active)
same,growth,[20],-7.45% (active)
COC(=O)c1cc([N+](=O)[O-])cc([N+](=O)[O-])c1Cl,growth,[1],-4.09% (active)
same,growth,[2],-85.2% (active)
same,growth,[3],90.4%
same,growth,[4],104%
same,growth,[5],9.52% (active)
same,growth,[6],97%
same,growth,[7],107%
same,growth,[8]; 10 µM unless noted,90.6%
same,growth,[9],57.7%
same,growth,[10],108%
same,growth,[11],87.4%
same,growth,[12],98.1%
same,growth,[13],99.8%
same,growth,[14],79.1%
same,growth,[15]; 10 µM unless noted,-41.3% (active)
same,growth,[16],15.6%
same,growth,[19],29.8%
same,growth,[20],26.6%
Cc1ccccc1N=C(N)Nc1ccccc1C (tested in a mixture with another compound),growth,[1],66.5%
same,growth,[2],97.3%
same,growth,[3],99.5%
same,growth,[4],89.1%
same,growth,[5],84%
same,growth,[6],70.7%
same,growth,[7],73.1%
same,growth,[8]; 10 µM unless noted,90.5%
same,growth,[9],93%
same,growth,[10],105%
same,growth,[11],85.7%
same,growth,[12],85.3%
same,growth,[13],82.8%
same,growth,[15]; 10 µM unless noted,67.8%
same,growth,[16],77.9%
same,growth,[17],52.9%
same,growth,[18],96.8%
same,growth,[19],9.64% (active)
same,growth,[20],37.1%
CC1(C)OCC(COC(c2ccccc2)(c2ccccc2)c2ccccc2)O1 (stereo not drawn),growth,[1],100%
same,growth,[2],91.9%
same,growth,[3],89.3%
same,growth,[4],100%
same,growth,[5],95.3%
same,growth,[6],89.2%
same,growth,[7],105%
same,growth,[8]; 10 µM unless noted,99.3%
same,growth,[9],89.1%
same,growth,[10],103%
same,growth,[11],83.3%
same,growth,[13],102%
same,growth,[14],85.7%
same,growth,[15]; 10 µM unless noted,88.5%
same,growth,[16],97.6%
same,growth,[17],89.1%
same,growth,[18],57.2%
same,growth,[19],102%
same,growth,[20],93.1%
CN(C)c1ccc(/C=C/c2ccnc3ccccc23)cc1,growth,[1],26.8%
same,growth,[2],4.25% (active)
same,growth,[3],22.4%
same,growth,[4],51.7%
same,growth,[5],38.3%
same,growth,[6],53%
same,growth,[7],33%
same,growth,[8]; 10 µM unless noted,34.4%
same,growth,[9],38.3%
same,growth,[10],71.8%
same,growth,[11],-5.02% (active)
same,growth,[12],22.4%
same,growth,[13],36.2%
same,growth,[14],50.2%
same,growth,[15]; 10 µM unless noted,59.5%
same,growth,[16],47.4%
same,growth,[17],45.7%
same,growth,[18],62%
same,growth,[19],51.1%
same,growth,[20],33.1%
CCCCCCCCCCCC[N+]1(CCCCCCCCCCCC)CCCC(C)C1 (stereo not drawn),growth,[1],-55.6% (active)
same,growth,[2],-91.8% (active)
same,growth,[3],-88.3% (active)
same,growth,[4],-96.5% (active)
same,growth,[5],-61% (active)
same,growth,[6],-93.7% (active)
same,growth,[7],-100% (active)
same,growth,[8]; 10 µM unless noted,-77.9% (active)
same,growth,[9],-80% (active)
same,growth,[10],-91.2% (active)
same,growth,[11],-96.5% (active)
same,growth,[12],-51.7% (active)
same,growth,[13],-72.4% (active)
same,growth,[15]; 10 µM unless noted,-79.3% (active)
same,growth,[16],-78.5% (active)
same,growth,[18],-88.4% (active)
same,growth,[19],-56.7% (active)
same,growth,[20],-62.6% (active)
Cc1nnc(N/N=C/c2ccc([N+](=O)[O-])o2)[nH]c1=O,growth,[1],15.7%
same,growth,[2],27.5%
same,growth,[3],42.3%
same,growth,[4],11.6%
same,growth,[5],4.33% (active)
same,growth,[6],3.62% (active)
same,growth,[7],-24.3% (active)
same,growth,[8]; 10 µM unless noted,10.6%
same,growth,[9],11%
same,growth,[10],25.4%
same,growth,[11],7.95% (active)
same,growth,[13],13.8%
same,growth,[14],5.83% (active)
same,growth,[15]; 10 µM unless noted,-10.2% (active)
same,growth,[16],-50.8% (active)
same,growth,[17],-23.3% (active)
same,growth,[18],-1.71% (active)
same,growth,[19],-21.9% (active)
same,growth,[20],5.88% (active)
CC(C)=CCCC(C)C1=C(O)C(=O)C(C)=CC1=O (stereo not drawn),growth,[1],1.72% (active)
same,growth,[2],83.6%
same,growth,[3],113%
same,growth,[4],98.7%
same,growth,[5],81.3%
same,growth,[6],90.8%
same,growth,[7],88.7%
same,growth,[8]; 10 µM,103%
same,growth,[8]; 100 µM,-98.4% (active) and -93.3% (active)
same,growth,[9],59.1%
same,growth,[11],92.9%
same,growth,[12],122%
same,growth,[13],106%
same,growth,[14],-98.3% (active)
same,growth,[15]; 10 µM,5.08% (active)
same,growth,[15]; 100 µM,-99.3% (active) and -84.7% (active)
same,growth,[16],-39% (active)
same,growth,[17],88.4%
same,growth,[18],92.9%
same,growth,[19],-29.2% (active)
same,growth,[20],-30.1% (active)
CC1=CC(=O)C=CC1(C)C(Cl)(Cl)Cl (stereo not drawn),growth,[1],97.3%
same,growth,[2],83.1%
same,growth,[3],109%
same,growth,[4],92%
same,growth,[5],83.1%
same,growth,[6],92.9%
same,growth,[7],103%
same,growth,[8]; 10 µM unless noted,95.7%
same,growth,[9],93%
same,growth,[10],102%
same,growth,[11],87.5%
same,growth,[12],100%
same,growth,[13],88.8%
same,growth,[14],92%
same,growth,[15]; 10 µM unless noted,80.2%
same,growth,[17],104%
same,growth,[18],87.6%
same,growth,[19],94.9%
same,growth,[20],93.9%
Oc1ccc(Nc2ccc3ccccc3c2)cc1,growth,[1],54.7%
same,growth,[2],95.8%
same,growth,[3],63.2%
same,growth,[4],75.5%
same,growth,[5],67.5%
same,growth,[6],39.2%
same,growth,[7],44.7%
same,growth,[8]; 10 µM unless noted,18%
same,growth,[9],40.9%
same,growth,[10],90.3%
same,growth,[11],62.4%
same,growth,[12],79%
same,growth,[13],64.8%
same,growth,[14],10.6%
same,growth,[15]; 10 µM unless noted,45.3%
same,growth,[16],18.5%
same,growth,[17],8.98% (active)
same,growth,[18],94.1%
same,growth,[19],49%
same,growth,[20],46.8%
CCCCN(CCCC)CCCCCCCCCCO,growth,[1],94.3%
same,growth,[2],89.2%
same,growth,[3],101%
same,growth,[4],110%
same,growth,[5],102%
same,growth,[6],115%
same,growth,[7],103%
same,growth,[8]; 10 µM unless noted,114%
same,growth,[9],95.2%
same,growth,[10],112%
same,growth,[11],86.9%
same,growth,[13],107%
same,growth,[14],81.3%
same,growth,[15]; 10 µM unless noted,93.6%
same,growth,[16],97.1%
same,growth,[17],105%
same,growth,[18],123%
same,growth,[19],98%
same,growth,[20],83%
S=C1SCN(Cc2cccs2)CN1Cc1cccs1,growth,[1],96.6%
same,growth,[2],97.2%
same,growth,[3],86.2%
same,growth,[4],96.5%
same,growth,[5],95.6%
same,growth,[6],96.2%
same,growth,[7],94%
same,growth,[8]; 10 µM unless noted,94%
same,growth,[9],93%
same,growth,[10],109%
same,growth,[11],99%
same,growth,[13],98.7%
same,growth,[14],88.8%
same,growth,[15]; 10 µM unless noted,90.7%
same,growth,[16],105%
same,growth,[17],99.4%
same,growth,[18],95.7%
same,growth,[19],70.9%
same,growth,[20],100%
c1ccc2sc(SSN3CC4CCC(CC4)C3)nc2c1,growth,[1],110%
same,growth,[2],114%
same,growth,[3],85.8%
same,growth,[4],105%
same,growth,[5],106%
same,growth,[6],100%
same,growth,[7],97.9%
same,growth,[8]; 10 µM unless noted,90.5%
same,growth,[9],92.1%
same,growth,[10],132%
same,growth,[11],124%
same,growth,[12],106%
same,growth,[13],104%
same,growth,[14],55.1%
same,growth,[15]; 10 µM unless noted,121%
same,growth,[16],98.3%
same,growth,[17],104%
same,growth,[18],142%
same,growth,[19],111%
same,growth,[20],56.3%
